Experimental data published in the supplement of paper PMC6897291.

How the values were obtained:
[1] = tested on: U-2932; assay: growth inhibition by drug alone (1 - RLU/untreated control) (fraction); higher = stronger inhibition; settings: 177Lu-lilotomab satetraxetan 0 ug/ml
How it was run: (§1)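 A radiolabelled anti-CD37 antibody conjugate (~600 MBq/mg) was applied for 18 h at 0.5 µg/ml to RIVA and 1 µg/ml to U-2932 cells, with untreated cells run alongside. All cells were washed and seeded at 3,000 cells/well onto library-printed plates at 10/100 nM (RIVA) or 10/1,000 nM (U-2932). Growth inhibition was based on RealTime-Glo luminescence compared with untreated no-drug wells. Daily reads began on day 3 after 1 h at 37°C, with each value being 1 − RLU/mean of the 48 such wells on that plate.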

[2] = tested on: RIVA; assay: as above; settings: 177Lu-lilotomab satetraxetan 0 ug/ml
How it was run: as §1

[3] = tested on: U-2932; assay: growth inhibition by drug plus 177Lu-lilotomab satetraxetan (1 - RLU/untreated control) (fraction); higher = stronger inhibition; settings: 177Lu-lilotomab satetraxetan 1 ug/ml
How it was run: as §1

[4] = tested on: RIVA; assay: as above; settings: 177Lu-lilotomab satetraxetan 0.5 ug/ml
How it was run: as §1

Row | Structure (SMILES) | growth inhibition by drug alone ([1]; 10 nM, time (day): 3) | growth inhibition by drug alone ([1]; 10 nM, time (day): 4) | growth inhibition by drug alone ([1]; 10 nM, time (day): 5) | growth inhibition by drug alone ([1]; 10 nM, time (day): 6) | growth inhibition by drug alone ([1]; 1000 nM, time (day): 3) | growth inhibition by drug alone ([1]; 1000 nM, time (day): 4) | growth inhibition by drug alone ([1]; 1000 nM, time (day): 5) | growth inhibition by drug alone ([1]; 1000 nM, time (day): 6) | growth inhibition by drug alone ([2]; 10 nM, time (day): 3) | growth inhibition by drug alone ([2]; 10 nM, time (day): 4) | growth inhibition by drug alone ([2]; 10 nM, time (day): 5) | growth inhibition by drug alone ([2]; 10 nM, time (day): 6) | growth inhibition by drug alone ([2]; 100 nM, time (day): 3) | growth inhibition by drug alone ([2]; 100 nM, time (day): 4) | growth inhibition by drug alone ([2]; 100 nM, time (day): 5) | growth inhibition by drug alone ([2]; 100 nM, time (day): 6) | growth inhibition by drug plus 177Lu-lilotomab satetraxetan ([3]; 10 nM, time (day): 3) | growth inhibition by drug plus 177Lu-lilotomab satetraxetan ([3]; 10 nM, time (day): 4) | growth inhibition by drug plus 177Lu-lilotomab satetraxetan ([3]; 10 nM, time (day): 5) | growth inhibition by drug plus 177Lu-lilotomab satetraxetan ([3]; 10 nM, time (day): 6) | growth inhibition by drug plus 177Lu-lilotomab satetraxetan ([3]; 1000 nM, time (day): 3) | growth inhibition by drug plus 177Lu-lilotomab satetraxetan ([3]; 1000 nM, time (day): 4) | growth inhibition by drug plus 177Lu-lilotomab satetraxetan ([3]; 1000 nM, time (day): 5) | growth inhibition by drug plus 177Lu-lilotomab satetraxetan ([3]; 1000 nM, time (day): 6) | growth inhibition by drug plus 177Lu-lilotomab satetraxetan ([4]; 10 nM, time (day): 3) | growth inhibition by drug plus 177Lu-lilotomab satetraxetan ([4]; 10 nM, time (day): 4) | growth inhibition by drug plus 177Lu-lilotomab satetraxetan ([4]; 10 nM, time (day): 5) | growth inhibition by drug plus 177Lu-lilotomab satetraxetan ([4]; 10 nM, time (day): 6) | growth inhibition by drug plus 177Lu-lilotomab satetraxetan ([4]; 100 nM, time (day): 3) | growth inhibition by drug plus 177Lu-lilotomab satetraxetan ([4]; 100 nM, time (day): 4) | growth inhibition by drug plus 177Lu-lilotomab satetraxetan ([4]; 100 nM, time (day): 5) | growth inhibition by drug plus 177Lu-lilotomab satetraxetan ([4]; 100 nM, time (day): 6)
1 | CCC(C)(C)C(=O)O[C@H]1C[C@@H](C)C=C2C=C[C@H](C)[C@H](CC[C@@H]3C[C@@H](O)CC(=O)O3)[C@H]21 [Simvastatin (Zocor)] | -0.0841 | -0.0759 | -0.00492 | 0.136 | -0.019 | -0.0256 | -0.0695 | -0.0808 | -0.198 | -0.217 | -0.225 | -0.276 | -0.024 | -0.0809 | -0.115 | -0.175 | -0.0665 | -0.0212 | -0.00846 | 0.124 | -0.0261 | -0.0186 | -0.0188 | 0.0898 | 0.493 | 0.554 | 0.575 | 0.582 | 0.469 | 0.494 | 0.501 | 0.48
2 | CC(=O)O[C@]1(C(C)=O)CC[C@H]2[C@@H]3C[C@H](C)C4=CC(=O)CC[C@]4(C)[C@H]3CC[C@@]21C [Medroxyprogesterone acetate] | 0.141 | 0.111 | 0.0166 | -0.207 | 0.107 | 0.162 | 0.15 | 0.056 | -0.0698 | -0.099 | -0.346 | -0.679 | -0.507 | -0.273 | -0.35 | -0.619 | 0.0781 | 0.0764 | 0.144 | 0.108 | 0.102 | 0.176 | 0.224 | 0.336 | 0.422 | 0.555 | 0.543 | 0.565 | 0.235 | 0.389 | 0.409 | 0.427
3 | COc1nc(C)cnc1NS(=O)(=O)c1cccnc1-c1ccc(-c2nnco2)cc1 [Zibotentan (ZD4054)] | -0.02 | -0.0119 | -0.0937 | -0.23 | -0.0348 | -0.00699 | -0.0784 | -0.143 | 0.00676 | -0.0294 | -0.0678 | -0.248 | -0.0338 | -0.0394 | -0.0583 | -0.115 | -0.0217 | 0.0145 | 0.00284 | 0.0711 | -0.0714 | 0.0154 | -0.0042 | -0.0452 | 0.387 | 0.514 | 0.537 | 0.542 | 0.388 | 0.485 | 0.494 | 0.461
4 | C[C@]12CCC(=O)C=C1CC[C@@H]1[C@@H]2[C@@H](O)C[C@@]2(C)[C@H]1CC[C@]2(O)C(=O)CO [Hydrocortisone (Cortisol)] | 0.112 | 0.0854 | 0.0156 | -0.0358 | 0.303 | 0.304 | 0.221 | 0.167 | -0.0911 | -0.0297 | -0.194 | -0.593 | -0.515 | -0.297 | -0.373 | -0.697 | 0.0227 | 0.0897 | 0.119 | 0.139 | 0.281 | 0.288 | 0.293 | 0.362 | 0.519 | 0.578 | 0.597 | 0.608 | 0.101 | 0.303 |  | 
